Laboratory results: the supplement of paper PMC10849652
Targets with a hit are over-represented here; the source holds about 7,900 in all. About 0.6% of all pairs of compound and target were hits. Values without a mark were called inactive.

Experiments:
Test in all cases: log2 fold change, soluble protein after heating vs DMSO (PISA); higher = thermal stabilisation; K562 cells, 10 uM, 30 min; active = over 0.2 and 3.5 SD of the protein, either way, in both replicates (recomputed)
saracatinib = compound: CN1CCN(CCOc2cc(OC3CCOCC3)c3c(Nc4c(Cl)ccc5c4OCO5)ncnc3c2)CC1 [saracatinib]
Summary of the method: (§1)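 Thermal stability values are relative to control samples and come from duplicates. They are expressed as log2 fold changes. For measurement, K562 cells (2×10^6 cells/mL) received 10 μM compound for 30 min, and aliquots were heated for 3 min over 48°C-58°C, pooled, and extracted at 4°C in PBS with 0.5% NP-40. Soluble protein, the supernatant after 21,000xg for 90 min, was quantified by TMTpro 16plex LC-MS/MS with equalised channel sums.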

sotrastaurin = compound: CN1CCN(c2nc(C3=C(c4c[nH]c5ccccc45)C(=O)NC3=O)c3ccccc3n2)CC1 [sotrastaurin]
Summary of the method: as §1

alvocidib = compound: CN1CC[C@H](c2c(O)cc(O)c3c(=O)cc(-c4ccccc4Cl)oc23)[C@H](O)C1 [alvocidib]
Summary of the method: as §1

Tubastatin A = compound: CN1CCc2c(c3ccccc3n2Cc2ccc(C(=O)NO)cc2)C1 [Tubastatin A]
Summary of the method: as §1

[1] = compound: CNC(=O)C1=CC=CC=C1NC2=NC(=NC=C2Cl)NC3=C(C=C(C=C3)N4CCOCC4)OC
Summary of the method: as §1

defactinib = compound: CNC(=O)c1ccc(Nc2ncc(C(F)(F)F)c(NCc3nccnc3N(C)S(C)(=O)=O)n2)cc1 [defactinib]
Summary of the method: as §1

rucaparib = compound: CNCc1ccc(-c2[nH]c3cc(F)cc4c3c2CCNC4=O)cc1 [rucaparib]
Summary of the method: as §1

[2] = compound: CNc1nc(-c2ccc3c(N)n[nH]c3c2)cc(N2C[C@@H](C(=O)NC3CCCCC3)CC[C@H]2C)n1
Summary of the method: as §1

encorafenib = compound: COC(=O)N[C@@H](C)CNc1nccc(-c2cn(C(C)C)nc2-c2cc(Cl)cc(NS(C)(=O)=O)c2F)n1 [encorafenib]
Summary of the method: as §1

[3] = compound: COC(=O)[C@H](CCSC)NC(=O)C1=C(C=C(C=C1)NC[C@H](CS)N)C2=CC=CC=C2
Summary of the method: as §1

UniProt A3KMH1, sequence (A3KMH1 whole entry, looked up): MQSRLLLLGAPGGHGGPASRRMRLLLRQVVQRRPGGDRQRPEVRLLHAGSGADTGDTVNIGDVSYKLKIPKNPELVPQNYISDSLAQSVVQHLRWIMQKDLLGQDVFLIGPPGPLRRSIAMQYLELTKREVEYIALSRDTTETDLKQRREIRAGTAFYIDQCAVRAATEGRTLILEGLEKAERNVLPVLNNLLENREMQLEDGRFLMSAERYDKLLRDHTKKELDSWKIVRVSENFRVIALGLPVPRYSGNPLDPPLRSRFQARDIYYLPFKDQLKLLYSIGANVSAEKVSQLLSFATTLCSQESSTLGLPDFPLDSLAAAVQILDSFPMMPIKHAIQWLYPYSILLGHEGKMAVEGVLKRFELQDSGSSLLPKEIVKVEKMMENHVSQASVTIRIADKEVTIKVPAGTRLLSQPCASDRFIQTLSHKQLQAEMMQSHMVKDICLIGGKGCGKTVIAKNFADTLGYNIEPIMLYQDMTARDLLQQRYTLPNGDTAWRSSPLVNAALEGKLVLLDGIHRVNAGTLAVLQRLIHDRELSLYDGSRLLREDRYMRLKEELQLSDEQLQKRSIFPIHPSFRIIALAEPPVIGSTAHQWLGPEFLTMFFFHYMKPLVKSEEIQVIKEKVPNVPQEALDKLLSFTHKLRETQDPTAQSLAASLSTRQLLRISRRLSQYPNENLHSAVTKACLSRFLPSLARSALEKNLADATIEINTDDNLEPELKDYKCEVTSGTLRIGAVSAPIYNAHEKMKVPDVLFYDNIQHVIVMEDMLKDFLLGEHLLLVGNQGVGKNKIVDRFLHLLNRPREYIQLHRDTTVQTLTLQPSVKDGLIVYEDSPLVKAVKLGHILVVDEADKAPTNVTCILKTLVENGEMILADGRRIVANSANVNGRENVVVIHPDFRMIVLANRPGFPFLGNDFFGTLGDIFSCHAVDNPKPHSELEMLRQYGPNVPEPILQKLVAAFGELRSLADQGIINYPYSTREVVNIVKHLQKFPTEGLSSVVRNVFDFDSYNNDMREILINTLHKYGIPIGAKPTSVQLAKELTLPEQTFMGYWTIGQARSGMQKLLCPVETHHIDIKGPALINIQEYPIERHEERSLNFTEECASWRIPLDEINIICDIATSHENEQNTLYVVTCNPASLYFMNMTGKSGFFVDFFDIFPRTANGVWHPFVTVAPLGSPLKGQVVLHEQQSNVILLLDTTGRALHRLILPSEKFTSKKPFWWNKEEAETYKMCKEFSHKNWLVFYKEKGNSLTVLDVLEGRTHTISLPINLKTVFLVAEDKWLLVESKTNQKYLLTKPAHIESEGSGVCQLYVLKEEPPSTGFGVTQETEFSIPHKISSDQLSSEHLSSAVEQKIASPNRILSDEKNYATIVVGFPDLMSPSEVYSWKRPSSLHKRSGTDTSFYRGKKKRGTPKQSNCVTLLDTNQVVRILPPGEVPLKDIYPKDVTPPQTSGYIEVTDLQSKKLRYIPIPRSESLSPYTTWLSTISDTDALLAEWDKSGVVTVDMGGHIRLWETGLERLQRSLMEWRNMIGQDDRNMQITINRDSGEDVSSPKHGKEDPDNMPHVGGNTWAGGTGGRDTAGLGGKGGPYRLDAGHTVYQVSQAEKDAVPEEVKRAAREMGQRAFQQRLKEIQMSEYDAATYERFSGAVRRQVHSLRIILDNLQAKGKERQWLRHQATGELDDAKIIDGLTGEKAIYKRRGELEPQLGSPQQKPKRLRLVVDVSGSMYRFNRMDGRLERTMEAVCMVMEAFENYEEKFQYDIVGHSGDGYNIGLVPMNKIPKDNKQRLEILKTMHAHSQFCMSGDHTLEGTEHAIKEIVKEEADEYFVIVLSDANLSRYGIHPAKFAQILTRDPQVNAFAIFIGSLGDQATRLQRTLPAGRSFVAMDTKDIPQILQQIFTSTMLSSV
UniProt P13010, sequence (P13010 whole entry, looked up): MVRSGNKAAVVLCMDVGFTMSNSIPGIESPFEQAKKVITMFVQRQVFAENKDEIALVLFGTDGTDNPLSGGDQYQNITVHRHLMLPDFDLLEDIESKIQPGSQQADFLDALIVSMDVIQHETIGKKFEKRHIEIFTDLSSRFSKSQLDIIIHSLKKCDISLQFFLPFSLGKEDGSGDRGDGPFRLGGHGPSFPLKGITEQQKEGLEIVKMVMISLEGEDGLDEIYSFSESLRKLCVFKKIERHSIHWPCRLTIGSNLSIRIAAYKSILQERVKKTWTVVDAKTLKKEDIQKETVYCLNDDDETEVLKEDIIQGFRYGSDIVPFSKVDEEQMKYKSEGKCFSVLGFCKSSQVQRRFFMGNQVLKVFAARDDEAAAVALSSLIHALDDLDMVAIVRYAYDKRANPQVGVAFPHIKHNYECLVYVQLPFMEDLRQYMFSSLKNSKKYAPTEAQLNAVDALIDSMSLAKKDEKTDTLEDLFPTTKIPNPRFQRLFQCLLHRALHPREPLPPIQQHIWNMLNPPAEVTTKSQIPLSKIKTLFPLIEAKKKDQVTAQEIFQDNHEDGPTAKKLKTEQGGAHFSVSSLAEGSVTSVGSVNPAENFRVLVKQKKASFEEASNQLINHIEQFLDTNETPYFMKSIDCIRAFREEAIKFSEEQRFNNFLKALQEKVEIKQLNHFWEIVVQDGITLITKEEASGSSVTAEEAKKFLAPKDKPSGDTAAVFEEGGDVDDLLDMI
UniProt Q14139, sequence (Q14139 whole entry, looked up): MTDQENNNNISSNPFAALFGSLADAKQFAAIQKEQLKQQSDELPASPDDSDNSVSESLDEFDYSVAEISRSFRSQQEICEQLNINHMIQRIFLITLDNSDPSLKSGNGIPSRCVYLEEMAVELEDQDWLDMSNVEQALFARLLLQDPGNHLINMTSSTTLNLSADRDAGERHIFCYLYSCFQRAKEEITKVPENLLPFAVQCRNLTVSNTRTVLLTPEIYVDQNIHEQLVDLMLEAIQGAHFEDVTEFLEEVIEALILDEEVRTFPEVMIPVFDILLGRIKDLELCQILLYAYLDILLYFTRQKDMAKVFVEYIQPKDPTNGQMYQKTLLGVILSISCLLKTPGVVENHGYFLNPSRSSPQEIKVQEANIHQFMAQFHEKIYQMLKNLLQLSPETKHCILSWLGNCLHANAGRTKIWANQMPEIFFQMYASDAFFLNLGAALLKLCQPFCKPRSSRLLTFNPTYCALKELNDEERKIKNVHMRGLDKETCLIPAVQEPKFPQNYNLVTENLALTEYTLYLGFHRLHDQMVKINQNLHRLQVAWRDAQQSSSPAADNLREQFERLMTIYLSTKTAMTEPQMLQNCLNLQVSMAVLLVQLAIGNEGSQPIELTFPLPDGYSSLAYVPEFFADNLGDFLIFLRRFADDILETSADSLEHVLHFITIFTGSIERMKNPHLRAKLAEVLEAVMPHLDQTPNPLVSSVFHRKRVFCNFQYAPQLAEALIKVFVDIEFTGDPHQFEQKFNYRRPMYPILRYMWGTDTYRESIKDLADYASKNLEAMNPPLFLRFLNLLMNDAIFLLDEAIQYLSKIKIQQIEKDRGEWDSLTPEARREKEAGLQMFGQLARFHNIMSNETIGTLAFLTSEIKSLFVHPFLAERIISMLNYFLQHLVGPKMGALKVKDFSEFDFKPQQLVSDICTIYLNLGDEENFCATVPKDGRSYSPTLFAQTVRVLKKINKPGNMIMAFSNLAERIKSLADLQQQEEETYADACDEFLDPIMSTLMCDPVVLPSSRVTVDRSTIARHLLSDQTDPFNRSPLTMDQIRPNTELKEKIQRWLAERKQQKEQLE
UniProt Q7L0Y3, sequence (Q7L0Y3 whole entry, looked up): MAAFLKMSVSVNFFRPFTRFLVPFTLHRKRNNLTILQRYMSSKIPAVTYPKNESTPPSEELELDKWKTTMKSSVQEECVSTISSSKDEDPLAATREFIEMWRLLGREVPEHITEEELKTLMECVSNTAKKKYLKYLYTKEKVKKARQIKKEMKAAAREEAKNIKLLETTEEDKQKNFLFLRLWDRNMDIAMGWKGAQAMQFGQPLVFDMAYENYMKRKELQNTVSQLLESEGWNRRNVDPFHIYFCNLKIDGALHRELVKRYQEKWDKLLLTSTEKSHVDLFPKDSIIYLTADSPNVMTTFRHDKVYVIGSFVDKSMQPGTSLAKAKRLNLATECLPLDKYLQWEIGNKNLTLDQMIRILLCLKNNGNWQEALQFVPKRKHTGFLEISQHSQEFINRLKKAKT
UniProt O95379, sequence (O95379 whole entry, looked up): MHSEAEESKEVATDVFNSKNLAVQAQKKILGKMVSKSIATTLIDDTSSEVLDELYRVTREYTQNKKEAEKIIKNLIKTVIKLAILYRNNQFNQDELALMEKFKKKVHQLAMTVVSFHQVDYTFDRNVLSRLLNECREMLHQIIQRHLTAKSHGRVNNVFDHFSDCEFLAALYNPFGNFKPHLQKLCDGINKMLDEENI
UniProt Q9NP79, sequence (Q9NP79 whole entry, looked up): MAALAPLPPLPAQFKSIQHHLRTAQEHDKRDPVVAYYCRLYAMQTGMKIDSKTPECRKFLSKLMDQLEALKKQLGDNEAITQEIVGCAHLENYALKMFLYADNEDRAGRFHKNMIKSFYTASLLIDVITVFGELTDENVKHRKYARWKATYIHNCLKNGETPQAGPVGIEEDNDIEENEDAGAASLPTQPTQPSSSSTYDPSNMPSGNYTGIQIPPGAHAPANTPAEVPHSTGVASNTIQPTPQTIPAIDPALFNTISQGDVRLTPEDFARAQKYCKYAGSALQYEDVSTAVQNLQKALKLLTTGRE
UniProt P51668, sequence (P51668 whole entry, looked up): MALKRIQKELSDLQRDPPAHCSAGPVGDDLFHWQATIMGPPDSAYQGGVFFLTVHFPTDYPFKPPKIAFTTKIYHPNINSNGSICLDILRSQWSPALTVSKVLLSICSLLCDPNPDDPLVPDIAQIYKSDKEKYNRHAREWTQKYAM
UniProt Q9NX01, sequence (Q9NX01 whole entry, looked up): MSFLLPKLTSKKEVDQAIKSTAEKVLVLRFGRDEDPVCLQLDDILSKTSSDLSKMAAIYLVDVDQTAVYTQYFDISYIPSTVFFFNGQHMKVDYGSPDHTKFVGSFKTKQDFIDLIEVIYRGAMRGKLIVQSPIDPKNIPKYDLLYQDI
UniProt P61960, sequence (P61960 whole entry, looked up): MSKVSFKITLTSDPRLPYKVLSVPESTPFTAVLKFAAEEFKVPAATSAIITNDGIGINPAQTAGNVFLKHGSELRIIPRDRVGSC

| Target | log2 fold change (saracatinib) | log2 fold change (sotrastaurin) | log2 fold change (alvocidib) | log2 fold change (Tubastatin A) | log2 fold change [1] | log2 fold change (defactinib) | log2 fold change (rucaparib) | log2 fold change [2] | log2 fold change (encorafenib) | log2 fold change [3] |
| --- | --- | --- | --- | --- | --- | --- | --- | --- | --- | --- |
| TRIP10 (UniProt Q15642) | 0.036 | -0.014 | -0.011 | 0 | 0.027 | -0.029 | 0.006 | 0.046 | 0.038 | -0.005 |
| XPNPEP1 isoform 3 (UniProt Q9NQW7) | 0.002 | -0.005 | -0.076 | -0.125 | -0.027 | -0.07 | -0.033 | -0.012 | -0.008 | 0.352 (active) |
| VPS51 (UniProt Q9UID3) | -0.029 | -0.097 | -0.113 | 0.029 | -0.011 | -0.056 | 0.041 | -0.034 | 0.046 | 0.002 |
| TSG101 (UniProt Q99816) | -0.008 | -0.047 | -0.076 | 0 | 0.011 | -0.12 | -0.006 | -0.044 | -0.007 | -0.032 |
| TRMT10C (UniProt Q7L0Y3) | -0.129 | -0.013 | -0.126 | -0.064 | -0.024 | -0.055 | -0.011 | 0.042 | 0.041 | -0.056 |
| VPS50 (UniProt Q96JG6) | -0.108 | -0.089 | -0.07 | 0.036 | 0.04 | -0.11 | 0.033 | -0.012 | 0.1 | -0.022 |
| WDR18 (UniProt Q9BV38) | 0.057 | -0.001 | -0.027 | 0.008 | -0.032 | -0.051 | -0.009 | -0.038 | 0.001 | 0.003 |
| UBE4A isoform 2 (UniProt Q14139) | -0.024 | -0.148 | 0.145 | -0.009 | 0.006 | -0.017 | 0.021 | -0.079 | 0.03 | -0.078 |
| TNFAIP8 isoform 4 (UniProt O95379) | 0.009 | -0.125 | -0.072 | 0.083 | -0.046 | -0.033 | -0.04 | -0.064 | -0.016 | -0.015 |
| WASHC2A (UniProt Q641Q2) | 0.013 | 0.001 | 0.052 | 0.016 | 0.015 | 0.01 | 0.045 | -0.039 | 0.019 | 0.017 |
| VPS41 (UniProt P49754) | -0.02 | -0.077 | -0.046 | 0.034 | -0.055 | -0.041 | 0.023 | -0.001 | -0.011 | 0.103 |
| TMEM208 (UniProt Q9BTX3) | -0.047 | -0.02 | -0.039 | 0.003 | -0.142 | -0.023 | -0.045 | -0.099 | 0.145 | -0.164 |
| TXNRD1 (UniProt Q16881) | -0.012 | 0.058 | -0.05 | -0.001 | 0.022 | -0.015 | -0.113 | 0.032 | -0.033 | -0.001 |
| WAPL isoform 3 (UniProt Q7Z5K2) | 0.043 | -0.144 | -0.296 | 0.063 | -0.008 | -0.265 | -0.066 | -0.052 | 0.212 | -0.079 |
| VWA8 (UniProt A3KMH1) | -0.012 | -0.003 | -0.046 | 0.072 | 0.006 | -0.017 | 0.008 | -0.013 | 0.003 | -0.049 |
| TNFRSF10A (UniProt O00220) | -0.038 | -0.012 | 0.02 | 0.04 | -0.052 | 0.039 | 0.017 | 0.02 | 0.031 | 0.056 |
| WARS2 (UniProt Q9UGM6) | -0.037 | 0.014 | -0.08 | -0.04 | 0.018 | -0.065 | 0.04 | 0.006 | -0.011 | -0.057 |
| USP7 (UniProt Q93009) | -0.087 | -0.083 | -0.147 | 0.023 | -0.106 | -0.104 | 0.03 | 0.152 | 0.057 | -0.06 |
| UBE2D1 (UniProt P51668) | 0.03 | 0.056 | -0.055 | -0.058 | -0.035 | -0.016 | 0.006 | -0.105 | 0.01 | -0.047 |
| TXN2 (UniProt Q99757) | 0.004 | 0.04 | -0.058 | 0.004 | 0.17 | 0.031 | -0.003 | -0.034 | 0.001 | 0.068 |
| TOM1L1 (UniProt O75674) | -0.003 | 0.019 | -0.046 | -0.066 | -0.043 | -0.042 | -0.02 | -0.026 | -0.042 | -0.041 |
| TXNL4B (UniProt Q9NX01) | -0.053 | 0.189 | -0.073 | 0.03 | 0.02 | -0.093 | 0.022 | -0.062 | -0.021 | -0.199 |
| UFM1 isoform 2 (UniProt P61960) | 0 | 0.044 | -0.037 | -0.158 | 0.022 | -0.065 | -0.114 | -0.024 | 0.01 | -0.082 |
| USP25 isoform 3 (UniProt Q9UHP3) | 0.045 | -0.003 | -0.031 | 0.061 | 0.044 | -0.045 | 0.019 | -0.028 | 0.01 | -0.033 |
| WDR7 (UniProt Q9Y4E6) | 0.024 | 0.041 | 0.04 | -0.047 | -0.114 | -0.3 | 0.128 | -0.015 | -0.174 | -0.373 |
| VTA1 (UniProt Q9NP79) | 0.028 | -0.022 | -0.081 | -0.046 | 0.045 | -0.029 | 0.011 | -0.011 | 0.023 | -0.033 |
| XRCC5 (UniProt P13010) | -0.057 | -0.332 | -0.214 | 0.173 | -0.032 | -0.37 | 0.07 | 0.048 | 0.21 | -0.067 |
| UBA6 | -0.006 | -0.125 | -0.08 | -0.047 | 0.041 | -0.089 | 0.024 | 0.011 | 0.049 | -0.032 |
| TMEM173 (UniProt Q86WV6) | -0.002 | -0.023 | -0.07 | 0.03 | 0.014 | -0.055 | -0.078 | 0.034 | 0.062 | -0.005 |
| TRIM44 (UniProt Q96DX7) | 0.035 | -0.076 | -0.008 | 0.116 | -0.01 | -0.053 | -0.092 | -0.026 | 0.032 | 0.025 |
